# Results taken from PubChem BioAssay (NCATS).
# “And” between values parts separate entries of the source, which are not always exact repeats. Equal entries are not always repeated. Records with an inconclusive call do not appear. Entries that show only a call come without a potency. Some compounds were tested as several samples or in several runs, with calls that do not always agree. The source made the active and inactive calls. Calls come from the whole dose curve; as a rule, active = well fitted curve in the direction sought with a large enough effect; inconclusive = small, poorly fitted or top-dose-only effect, or another doubt; inactive = no such curve, though single readings can be large; an effect the other way counts as inactive or inconclusive.
# How the values were obtained:
# MKL-1 = assay: qHTS assay to identify novel small-molecules to repurpose for Merkel cell carcinoma treatment (AID 1296009); conditions: MCC and control cell lines, CellTiter-Glo viability, 72 h; series mostly up to 46 µM; note: nearly all actives have a fitted effect of over 60% in size
# Outline: (§1)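 Cells exposed to NPC (8-point) and MIPE (11-point) compound dilutions for 72 hr at 37 degree celsius; viability read by CellTiter-Glo luminescence, normalized to no-cell and DMSO in-plate controls.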
# MKL-2 = assay: as above; conditions: MCC and control cell lines, CellTiter-Glo viability, 72 h; series mostly up to 46 µM
# Outline: as §1
# UISO = assay: as above; conditions: MCC and control cell lines, CellTiter-Glo viability, 72 h; series mostly up to 46 µM
# Outline: as §1
# WaGa = assay: as above; conditions: MCC and control cell lines, CellTiter-Glo viability, 72 h; series mostly up to 46 µM
# Outline: as §1
# C33A = assay: Primary qHTS to identify gynecologic anti-cancer compounds using libraries of approved drugs and bioactive compounds (AID 1345084); conditions: Gynecologic cancer cell panel viability, ATPlite luminescence, 48 h; series mostly up to 57.5 µM; note: nearly all actives have a fitted effect of over 55% in size
# Outline: (§2)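 Cells, 1,000 per well, plated 16 h, then exposed 48 h at 37 C to compounds. Viability by ATPlite luminescence after 15 min at room temperature.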
# CAOV3 = assay: as above; conditions: Gynecologic cancer cell panel viability, ATPlite luminescence, 48 h; series mostly up to 57.5 µM
# Outline: as §2
# CASKI = assay: as above; conditions: Gynecologic cancer cell panel viability, ATPlite luminescence, 48 h; series mostly up to 57.5 µM
# Outline: as §2
# Es-2 = assay: as above; conditions: Gynecologic cancer cell panel viability, ATPlite luminescence, 48 h; series mostly up to 57.5 µM
# Outline: as §2
# Hek293T = assay: as above; conditions: Gynecologic cancer cell panel viability, ATPlite luminescence, 48 h, control line for the selectivity index; series mostly up to 57.5 µM
# Outline: as §2
# PA-1 = assay: as above; conditions: Gynecologic cancer cell panel viability, ATPlite luminescence, 48 h; series mostly up to 57.5 µM
# Outline: as §2
# SKOV3 = assay: as above; conditions: Gynecologic cancer cell panel viability, ATPlite luminescence, 48 h; series mostly up to 57.5 µM
# Outline: as §2
# [1] = Drug repurposing screens with cells derived from glioblastoma tumor samples (AID 1345199); conditions: GBM patient neurospheres viability, ATP luminescence, 48 h; note: nearly all actives have a fitted effect of over 40% in size
# Outline: (§3)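 Four patient lines of CD133+ GBM neurospheres were screened at several concentrations; hits were retested in those lines plus three slower-growing GBM lines, using 48-hour treatment and ATP-based viability.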
# astro = assay: as above; conditions: viability, ATP luminescence, 48 h; series mostly up to 45.9 µM
# Outline: as §3
# HeLa = assay: Primary qHTS to identify gynecologic anti-cancer compounds using libraries of approved drugs and bioactive compounds (AID 1345084); conditions: Gynecologic cancer cell panel viability, ATPlite luminescence, 48 h; series mostly up to 57.5 µM; note: nearly all actives have a fitted effect of over 55% in size
# Outline: as §2
# JEG-3 = assay: as above; conditions: Gynecologic cancer cell panel viability, ATPlite luminescence, 48 h; series mostly up to 57.5 µM
# Outline: as §2
# OV90 = assay: as above; conditions: Gynecologic cancer cell panel viability, ATPlite luminescence, 48 h; series mostly up to 57.5 µM
# Outline: as §2
# Tov-21-G = assay: as above; conditions: Gynecologic cancer cell panel viability, ATPlite luminescence, 48 h; series mostly up to 57.5 µM
# Outline: as §2
# Tov112D = assay: as above; conditions: Gynecologic cancer cell panel viability, ATPlite luminescence, 48 h; series mostly up to 57.5 µM
# Outline: as §2
# NIH3T3 = assay: qHTS assay to identify novel small-molecules to repurpose for Merkel cell carcinoma treatment (AID 1296009); conditions: MCC and control cell lines, CellTiter-Glo viability, 72 h; series mostly up to 44.8 µM; note: nearly all actives have a fitted effect of over 60% in size
# Outline: as §1
# [2] = at 46.1 µM (top of the series), tumour line C
# [3] = at 45.9 µM (top of the series), tumour line B
# [4] = at 45.9 µM (top of the series), tumour line D
# [5] = at 46 µM (top of the series), tumour line A
# Potency is the fitted concentration of half-maximal effect.
smiles,measurement,setting,value
COc1ccccc1N1CCN(CC(O)COc2cccc3ccccc23)CC1 (centres undefined),Potency,MKL-1,inactive
same,Potency,MKL-2,inactive
same,Potency,UISO,inactive
same,Potency,WaGa,inactive
same,Potency,C33A,8.91 µM (active)
same,Potency,CAOV3,12.6 µM (active)
same,Potency,CASKI,14.1 µM (active)
same,Potency,Es-2,25.1 µM (active)
same,Potency,Hek293T,31.6 µM (active)
same,Potency,PA-1,3.55 µM (active)
same,Potency,SKOV3,1.78 µM (active)
same,"activity, negative = cell killing",[1]; [2],-13.1% (inactive)
same,Potency,[1]; tumour line A,12.6 µM (active)
same,Potency,astro,inactive
CS(=O)(=O)Nc1ccc([N+](=O)[O-])cc1Oc1ccccc1,Potency,MKL-1,inactive
same,Potency,MKL-2,inactive and 14.8 µM (active)
same,Potency,UISO,inactive
same,Potency,WaGa,inactive
same,Potency,C33A,inactive
same,Potency,CASKI,inactive
same,Potency,Es-2,inactive
same,Potency,HeLa,inactive
same,Potency,Hek293T,inactive
same,Potency,JEG-3,inactive
same,Potency,OV90,inactive
same,Potency,PA-1,inactive
same,Potency,SKOV3,inactive
same,Potency,Tov-21-G,inactive
same,Potency,Tov112D,inactive
same,"activity, negative = cell killing","[1]; at 20 µM (top of the series), tumour line C",19.5% (inactive)
same,"activity, negative = cell killing","[1]; at 21.2 µM (top of the series), tumour line B",-19.6% (inactive)
same,"activity, negative = cell killing","[1]; at 21.2 µM (top of the series), tumour line D",-29.6% (inactive)
same,"activity, negative = cell killing","[1]; at 21.3 µM (top of the series), tumour line A",-28.2% (inactive)
same,Potency,astro,inactive
CC12CC3CC(C)(C1)CC(N)(C3)C2,Potency,MKL-1,inactive
same,Potency,MKL-2,inactive
same,Potency,UISO,inactive
same,Potency,WaGa,3.72 µM (active) and inactive
same,Potency,C33A,inactive
same,Potency,CASKI,inactive
same,Potency,Es-2,inactive
same,Potency,HeLa,inactive
same,Potency,Hek293T,inactive
same,Potency,JEG-3,inactive
same,Potency,OV90,inactive
same,Potency,PA-1,inactive
same,Potency,SKOV3,inactive
same,Potency,Tov-21-G,inactive
same,Potency,Tov112D,inactive
same,"activity, negative = cell killing",[1]; [3],2.01% (inactive)
same,"activity, negative = cell killing",[1]; [4],-1.27% (inactive)
same,"activity, negative = cell killing",[1]; [5],0.163% (inactive)
same,"activity, negative = cell killing",[1]; [2],0.449% (inactive)
same,Potency,astro,inactive
C[C@H]1c2cccc(O)c2C(O)=C2C(=O)[C@]3(O)C(O)=C(C(N)=O)C(=O)[C@@H](N(C)C)[C@@H]3[C@@H](O)[C@@H]21,Potency,MKL-1,inactive
same,Potency,MKL-2,inactive
same,outcome,NIH3T3,inactive
same,Potency,WaGa,inactive
same,Potency,C33A,inactive
same,Potency,CAOV3,inactive
same,Potency,Es-2,inactive
same,Potency,HeLa,inactive
same,Potency,Hek293T,inactive
same,Potency,JEG-3,inactive
same,Potency,OV90,inactive
same,Potency,PA-1,inactive
same,Potency,SKOV3,inactive
same,Potency,Tov-21-G,inactive
same,Potency,Tov112D,inactive
same,"activity, negative = cell killing",[1]; [3],-22.1% (inactive)
same,"activity, negative = cell killing",[1]; [4],-13% (inactive)
same,Potency,astro,inactive
CS(=O)(=O)CCNCc1ccc(-c2ccc3ncnc(Nc4ccc(OCc5cccc(F)c5)c(Cl)c4)c3c2)o1,Potency,MKL-1,inactive
same,Potency,MKL-2,11.9 µM (active)
same,Potency,UISO,inactive
same,Potency,WaGa,inactive and 16.8 µM (active)
same,Potency,C33A,inactive
same,Potency,CASKI,inactive
same,Potency,Es-2,inactive
same,Potency,HeLa,inactive
same,Potency,Hek293T,inactive
same,Potency,JEG-3,inactive
same,Potency,OV90,inactive
same,Potency,PA-1,inactive
same,Potency,SKOV3,inactive
same,Potency,Tov-21-G,inactive
same,Potency,Tov112D,inactive
same,"activity, negative = cell killing",[1]; [3],-6.77% (inactive)
same,"activity, negative = cell killing",[1]; [4],-7.21% (inactive)
same,"activity, negative = cell killing",[1]; [2],-22.4% (inactive)
same,Potency,astro,inactive
CC(C(=O)O)c1cccc(C(=O)c2ccccc2)c1 (centres undefined),Potency,MKL-1,inactive
same,Potency,MKL-2,inactive
same,outcome,NIH3T3,inactive
same,Potency,UISO,inactive
same,Potency,WaGa,inactive
same,Potency,CASKI,inactive
same,Potency,Es-2,inactive
same,Potency,HeLa,inactive
same,Potency,Hek293T,inactive
same,Potency,JEG-3,inactive
same,Potency,OV90,inactive
same,Potency,PA-1,inactive
same,Potency,Tov-21-G,inactive
same,Potency,Tov112D,inactive
same,"activity, negative = cell killing",[1]; [3],-12.8% (inactive)
same,"activity, negative = cell killing",[1]; [4],-8.28% (inactive)
same,"activity, negative = cell killing",[1]; [5],-32% (inactive)
same,"activity, negative = cell killing",[1]; [2],2.51% (inactive)
same,Potency,astro,inactive
O=C1N(c2ccccc2)c2ccccc2C1(Cc1ccncc1)Cc1ccncc1,Potency,MKL-1,inactive
same,Potency,MKL-2,inactive
same,Potency,UISO,inactive
same,Potency,WaGa,inactive
same,Potency,C33A,inactive
same,Potency,CAOV3,inactive
same,Potency,Es-2,1 µM (active)
same,Potency,HeLa,inactive
same,Potency,Hek293T,inactive
same,Potency,JEG-3,inactive
same,Potency,OV90,inactive
same,Potency,PA-1,inactive
same,Potency,SKOV3,inactive
same,Potency,Tov-21-G,inactive
same,Potency,Tov112D,inactive
same,"activity, negative = cell killing",[1]; [3],-5.15% (inactive)
same,"activity, negative = cell killing",[1]; [4],-2.7% (inactive)
same,"activity, negative = cell killing",[1]; [2],-22.5% (inactive)
CC(C)C(=O)Nc1ccc([N+](=O)[O-])c(C(F)(F)F)c1,Potency,MKL-1,inactive
same,Potency,MKL-2,inactive
same,outcome,NIH3T3,inactive
same,Potency,UISO,inactive
same,Potency,C33A,inactive
same,Potency,CASKI,inactive
same,Potency,Es-2,inactive
same,Potency,HeLa,inactive
same,Potency,Tov-21-G,inactive
same,Potency,Tov112D,inactive
Clc1ccc(C(c2ccccc2Cl)C(Cl)Cl)cc1 (centres undefined),Potency,MKL-1,inactive
same,Potency,MKL-2,inactive
same,Potency,UISO,inactive
same,Potency,WaGa,inactive
same,Potency,C33A,inactive
same,Potency,CASKI,inactive
same,Potency,Es-2,inactive
same,Potency,HeLa,inactive
same,Potency,Hek293T,inactive
same,Potency,JEG-3,inactive
same,Potency,OV90,inactive
same,Potency,PA-1,inactive
same,Potency,SKOV3,inactive
same,Potency,Tov-21-G,inactive
same,Potency,Tov112D,inactive
same,"activity, negative = cell killing",[1]; [2],32.2% (inactive)
same,Potency,[1]; tumour line A,22.4 µM (active)
C[C@](N)(Cc1ccc(O)c(O)c1)C(=O)O,Potency,MKL-1,inactive
same,Potency,MKL-2,inactive
same,Potency,UISO,inactive
same,Potency,WaGa,inactive
same,Potency,C33A,inactive
same,Potency,CAOV3,inactive
same,Potency,CASKI,inactive
same,Potency,Es-2,inactive
same,Potency,HeLa,inactive
same,Potency,Hek293T,inactive
same,Potency,OV90,inactive
same,Potency,PA-1,inactive
same,Potency,SKOV3,inactive
same,Potency,Tov-21-G,inactive
same,Potency,Tov112D,inactive
same,"activity, negative = cell killing",[1]; [3],-10.5% (inactive)
same,"activity, negative = cell killing",[1]; [4],-4.46% (inactive)
same,"activity, negative = cell killing",[1]; [2],1.22% (inactive)
same,Potency,astro,inactive
O=c1c(-c2ccc(O)cc2)coc2cc(O)cc(O)c12,Potency,MKL-1,inactive
same,Potency,MKL-2,inactive
same,Potency,UISO,inactive
same,Potency,WaGa,inactive and 26.6 µM (active)
same,Potency,C33A,inactive
same,Potency,CAOV3,inactive
same,Potency,Es-2,inactive
same,Potency,Hek293T,inactive
same,Potency,OV90,inactive
same,Potency,Tov-21-G,3.98 µM (active)
same,"activity, negative = cell killing",[1]; [2],-25.8% (inactive)
CCc1cccc2c3c([nH]c12)C(CC)(CC(=O)O)OCC3 (centres undefined),Potency,MKL-1,inactive
same,Potency,MKL-2,inactive
same,Potency,UISO,inactive
same,Potency,WaGa,inactive
same,Potency,C33A,inactive
same,Potency,CAOV3,inactive
same,Potency,CASKI,inactive
same,Potency,Es-2,inactive
same,Potency,HeLa,inactive
same,Potency,Hek293T,inactive
same,Potency,JEG-3,inactive
same,Potency,OV90,inactive
same,Potency,PA-1,inactive
same,Potency,SKOV3,inactive
same,Potency,Tov-21-G,inactive
same,Potency,Tov112D,inactive
same,"activity, negative = cell killing",[1]; [3],-7.67% (inactive)
same,"activity, negative = cell killing",[1]; [4],-2.3% (inactive)
same,"activity, negative = cell killing",[1]; [5],-23.8% (inactive)
same,"activity, negative = cell killing",[1]; [2],-25.9% (inactive)
CCOC(=O)Nc1ccc(NCc2ccc(F)cc2)nc1N,Potency,MKL-1,inactive
same,Potency,MKL-2,inactive
same,outcome,NIH3T3,inactive
same,Potency,UISO,inactive
same,Potency,WaGa,21.1 µM (active) and inactive
same,Potency,CASKI,inactive
same,Potency,Es-2,inactive
same,Potency,HeLa,inactive
same,Potency,Hek293T,inactive
same,Potency,JEG-3,inactive
same,Potency,OV90,inactive
same,Potency,PA-1,inactive
same,Potency,SKOV3,inactive
same,Potency,Tov-21-G,inactive
same,Potency,Tov112D,inactive
same,"activity, negative = cell killing",[1]; [3],-10.5% (inactive) and -16.1% (inactive)
same,"activity, negative = cell killing",[1]; [4],-21.3% (inactive) and 3.4% (inactive)
same,"activity, negative = cell killing",[1]; [2],4.51% (inactive)
same,Potency,[1]; tumour line A,10 µM (active)
